High-throughput results deposited in PubChem BioAssay by National Center for Advancing Translational Sciences (NCATS).
Compounds with a hit are over-represented: about 11% of the library has one in this group of screens.
hNpr1 antagonist – antagonists of human natriuretic peptide receptor Npr1. P16066. HEK293 hNpr1 GloSensor cGMP, ANP-stimulated luminescence. Potency, µM (titrated, usually from 46.3 µM), most hits filed as inhibitors. hit rate 1.6% among 76,000. AID 1347048; calls by dose curve; also: nearly all actives have a fitted effect of over 60% in size
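Compound pre-incubated 30 min at room temperature on GloSensor-loaded HEK293 cells stably carrying hNpr1 and the pGS-40F cGMP biosensor. Stimulation uses hNppA at 0.1 nM final; luminescence is taken at baseline and 20 min post-agonist.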
Luciferase inh – inhibitors of firefly (Photinus pyralis) luciferase; P08659; Potency, µM (highest dose often 115 µM), hits mostly inhibitors; hit rate 2.5% among 76,000; purified P. pyralis luciferase, luminescence, biochemical; AID 1347043; also: nearly all actives have a fitted effect of over 65% in size
Target sequence (P08659 whole entry, looked up): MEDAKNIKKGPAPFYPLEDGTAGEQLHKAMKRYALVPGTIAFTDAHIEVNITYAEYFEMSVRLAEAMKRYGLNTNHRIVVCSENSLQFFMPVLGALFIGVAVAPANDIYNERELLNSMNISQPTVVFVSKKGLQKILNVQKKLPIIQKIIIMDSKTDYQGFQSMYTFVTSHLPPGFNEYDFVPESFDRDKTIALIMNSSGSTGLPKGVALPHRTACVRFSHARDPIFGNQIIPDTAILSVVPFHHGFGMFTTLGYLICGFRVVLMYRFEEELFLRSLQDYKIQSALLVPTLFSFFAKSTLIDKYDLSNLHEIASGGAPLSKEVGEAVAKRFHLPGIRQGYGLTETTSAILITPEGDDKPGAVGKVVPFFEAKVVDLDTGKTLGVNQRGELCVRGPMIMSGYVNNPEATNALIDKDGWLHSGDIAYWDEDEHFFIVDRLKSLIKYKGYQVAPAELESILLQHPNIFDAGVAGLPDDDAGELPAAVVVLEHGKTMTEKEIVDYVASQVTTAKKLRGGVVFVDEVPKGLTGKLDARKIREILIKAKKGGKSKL
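Purified 10nM P. pyralis luciferase with 10uM D-luciferin and 10uM ATP in 50mM Tris acetate pH 7.5, 10mM Mg acetate, 0.01% Tween-20, 0.05% BSA. qHTS titration; luminescence read by CCD imager.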
HEK293 tox – cytotoxic compounds in HEK 293 cells; HEK 293 viability, ATP luminescence (CellTiter-Glo), 48-72 h; Potency, µM (top dose mostly 115 µM), hits mostly inhibitors; AID 1345083; hit rate 6.6% among 94,000; also: nearly all actives have a fitted effect of over 60% in size
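Cytotoxicity was scored by loss of ATP-coupled luminescence (CellTiter-Glo) in HEK 293 cells. Compound treatment ran 48 or 72 hr at 37 degree Celsius, 5% CO2, 95% humidity.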
3T3 cytotox – NIH 3T3 cell cytotoxicity | NIH 3T3 viability, CellTiter-Glo ATP luminescence, 48-72 h | Potency, µM (series often up to 96.7 µM), actives largely listed as inhibitors | hit rate 4.3% among 94,000; also: nearly all actives have a fitted effect of over 55% in size
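Cells were seeded at 400 per well, treated with pin-transferred compound, and kept 48 or 72 hr at 37 °C before CellTiter-Glo addition and luminescence imaging of cellular ATP.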
A number is an active result; – = inactive; ? = inconclusive; · = no result given. Unless noted, calls follow the shape of the dose curve; as a rule, active = well fitted curve in the direction sought with a large enough effect; inconclusive = small, poorly fitted or top-dose-only effect, or another doubt; inactive = no such curve, though single readings can be large; an effect the other way counts as inactive or inconclusive.

SMILES	hNpr1 antagonist	Luciferase inh	HEK293 tox	3T3 cytotox
COc1cccc(CNC(=O)[C@@H]2C[C@@H](O)CN2C2CCN(C(=O)COc3cccc(C)c3)CC2)c1	–	–	–	–
COc1ccc(NC(=O)[C@@H]2C[C@@H](c3ccc(F)cc3)N(Cc3ccccc3)C2)cc1	–	–	?	–
CC(C)(C)C(=O)NC1CN(c2ccnc3ccnn23)C1	·	·	–	–
Cn1ncc2c(C(=O)N3CCOCC3)cc(-c3ccccc3)nc21	·	·	–	–
CC(=O)N1CCN([C@H]2[C@@H]3OC[C@@H](O3)[C@@H](NC(=O)Nc3ccccc3)[C@@H]2O)CC1	–	–	–	–
CCCn1cc(-c2ccncc2)cc1C(=O)N1CCN(c2ccccn2)CC1	?	–	?	?
CC(C)NC(=O)N1CCCN(c2ccc3nnc(-c4ccccc4)n3n2)CC1	·	·	–	–
CCOc1ccccc1CNC(=O)c1nnn2cc(C)[nH]c(=O)c12	–	–	–	–
COc1ccc(-c2noc([C@@H]3Cc4nc[nH]c4CN3Cc3ccc(CO)o3)n2)cc1	–	40µM	–	–
O=C1NCCCCCCN(C(=O)NC2CCCCC2)[C@H]2C[C@H](C(=O)N3CCc4ccccc4C3)C[C@@H]12	–	–	–	–
COc1ccc(-c2nc(C(C)C)nc3c2CCN(C(=O)c2ccccc2Cl)CC3)cc1	–	–	?	?
O=C(NCc1ccc(Cl)cc1)c1ccc2nnc(-c3cc(C(F)(F)F)cc(C(F)(F)F)c3)n2c1	·	·	14.1µM	?
CCc1cccc2c(C(CC(=O)NCCc3ccc(OC)c(OC)c3)c3cccc(OC)c3)c[nH]c12 (centres undefined)	–	–	25µM	?
Cc1ccc(C(=O)NC2CCN(c3nccc(Nc4ccccc4Cl)n3)CC2)cc1	·	·	–	–
Fc1ccccc1-c1noc(-c2nc(C3CC3)no2)n1	?	4.5µM	?	–
O=C(CCn1ccc2ccc(Cl)cc21)Nc1ccc2c(c1)C(=O)N1CCC[C@H]1C(=O)N2	–	–	?	?
CCCCn1c(=O)c(C(=O)N2CCN(C(=O)COC)CC2)nc2cccnc21	·	·	–	–
O=C(NCC1CC1)C1CCCN(c2ccnc3ccnn23)C1 (centres undefined)	·	·	–	–
CC(=O)Nc1ccc([S+](=O)([O-])N2CCCN(CCn3nc4n(c3=O)CCCC4)CC2)cc1	·	·	–	–
CCOc1cccc(CN2CCCC(COc3ccccc3C(=O)NC(C)C)C2)c1 (centres undefined)	–	–	45µM	?
Cc1ccsc1CN1CCC(Oc2cc(Cl)ccc2C(=O)N2CCCCC2)CC1	–	–	45µM	?
COc1ccc(C(=O)N2CCCC3(C2)NC(=O)N(Cc2cccc(Cl)c2)C3=O)cc1F (centres undefined)	–	–	?	–
O[C@]12CCNC[C@H]1CN(Cc1cccc(-c3ccccc3)c1)CC2	–	–	?	?
O=C(NC1CCN(c2cc(-c3ccc(Cl)cc3)[nH]n2)CC1)c1ccc2[nH]ccc2c1	–	–	40µM	35µM
Cc1cc(C(=O)N2CCCN(c3ccnc4ccnn34)CC2)ccc1Cl	·	·	44.7µM	?
SMILES	hNpr1 antagonist	Luciferase inh	HEK293 tox	3T3 cytotox
COc1ccccc1-c1cnc2n[nH]c(-c3ccccc3)c2n1	–	–	?	79.4µM
Cc1ccc(OCCC2CCN(C(=O)c3cc(CN4CCOCC4)on3)C2)cc1 (centres undefined)	?	–	79µM	–
COCCN1C[C@H]2COc3ccccc3[C@H]2N(C(=O)COC)CCC1=O	·	·	–	?
CN1C(=O)[C@H](OC(N)=O)[C@@H](C(=O)Nc2ccccc2)C12CCN(C(=O)c1ccco1)CC2	·	·	–	?
CNC(=O)CCn1ncc2cc(OCc3ccccc3-c3ccsc3)ccc21	–	50µM	89µM	?
Cc1ccc(CNC(=O)c2ccc3c(c2)CN(CC2=Cc4ccccc4OC2)CCO3)cc1	?	–	28µM	?
COc1ccc2c3c1CN(S(C)(=O)=O)CC3=CC(C)(C)CO2	·	·	–	?
CN1c2cc(C(=O)Nc3ccc(C(N)=O)cc3)ccc2C(=O)N2CCCCCC21 (centres undefined)	–	–	?	?
COc1ccc(C(=O)N[C@H]2C[C@@H](c3nc(-c4ccc(Cl)cc4)no3)N(C)C2)cc1	?	?	56µM	?
O=C(c1ccccn1)N1CC(Oc2ccc(F)c(F)c2)C1	·	·	–	–
N#Cc1cccc(NC(=O)O[C@@H]2CO[C@H]3[C@@H]2OC[C@@H]3Nc2nccc(-c3ccc4c(c3)OCO4)n2)c1	–	–	28.2µM	?
COCC1CN(C2CCC2)CC12CCN(C(=O)c1ccc(C#N)cc1)CC2 (centres undefined)	·	·	–	–
COc1ccc(-c2ccccc2NC(=O)C2CCCN(Cc3c(O)cccc3OC)C2)cc1 (centres undefined)	?	–	20µM	?
COc1ccccc1-c1nc(C(=O)NCc2ccc3c(c2)OCO3)n2ccccc12	–	–	–	?
O=C(C1CC1)N1CCc2nc(-c3ccc(Cl)cc3)nc(-c3ccccc3)c2C1	–	–	40µM	?
COc1ccc(CN2Cc3[nH]cnc3C[C@H]2c2nc(-c3ccccn3)no2)cc1	–	35µM	?	?
O=C(NCc1ccccn1)C1CCCN(c2ccnc3ccnn23)C1 (centres undefined)	·	·	–	?
CCn1nc(C)c(-c2cc(C(=O)N3CCC(CCOc4ccccc4)C3)no2)c1C (centres undefined)	?	–	25µM	?
Cc1noc(C)c1-c1cc2c(cc(-c3ccccc3)n2C)c(N2CCOCC2)n1	–	–	56µM	32µM
Cc1noc(C)c1S(=O)(=O)N1CCC(OCc2noc(C3CCCO3)n2)CC1 (centres undefined)	·	·	–	?
COc1ccc(NC(=O)N2CCC3(CC2)CN(c2ccccc2)C3=O)cc1OC	·	·	40µM	–
CC1(C(=O)NC2CCOCC2)COCc2cnc(Nc3ccccc3)nc21 (centres undefined)	–	–	–	?
CCc1ccc(S(=O)(=O)N2CCC(OC3CCN(Cc4ccccc4)CC3)CC2)cc1	–	–	?	35µM
COc1ccc2nc(C[C@@H]3C[C@@H](C(C)C)[C@H](CNC(=O)[C@@H]4CCCC[C@@H]4C(=O)O)C=C3C)[nH]c2c1	–	–	–	–
COc1ccc(-c2nc(C3CC3)nc3c2CN([S+](=O)([O-])c2ccccc2)CC3)cc1	·	·	–	18µM
O=C(C1CCCC1)N1CCCC(c2noc(COc3ccccc3F)n2)C1 (centres undefined)	–	–	?	?
Cc1ccc(C)c(-c2cc3c(=O)n(CCNC(=O)c4ccccc4Cl)ccn3n2)c1	–	–	45µM	35µM
O=C(Cc1cccs1)N1CCCN(CCc2ccccc2)c2ccccc21	–	–	?	31.6µM
Cc1ccc(-n2cccc2CC(=O)N2CCOCC2)cc1	–	–	–	–
